DTT redox prof: compounds producing H2O2 with reducing agent – biochemical, NIH compound library profiling, artefact control for MLSCN library redox annotation, primary screen; hit rate 0.03% among 200,000; activation, % at 10 µM; DTT-dependent redox cycling H2O2, phenol red/HRP absorbance; 100% = 100 µM peroxide control, 0% = buffer;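 active = activation of at least 50% relative to the plate's high and low controls in the primary single-dose screen; inactive = activation below 50%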;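 note: compound incubated with DTT at 0.8 mM final as the reducing agent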
PERK inhibitor: blocks human PERK kinase. hit rate 0.17% among 220,000. Q9NZJ5. CHO PERK-DD fusion, SEAP luminescence translation reporter. inhibition, % at 5.6 µM. AID 1416;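 active = inhibition above the mean inhibition of all tested compounds plus 3 SD, set separately per screening campaign, cut at about 2.9% in these data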;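 note: PERK kinase domain activated by AP20187 dimerizer at 100 nM; 0% = DMSO with dimerizer and 100% = rapamycin at 8.4 µM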
Target sequence (Q9NZJ5 whole entry, looked up, the tested form may be a part): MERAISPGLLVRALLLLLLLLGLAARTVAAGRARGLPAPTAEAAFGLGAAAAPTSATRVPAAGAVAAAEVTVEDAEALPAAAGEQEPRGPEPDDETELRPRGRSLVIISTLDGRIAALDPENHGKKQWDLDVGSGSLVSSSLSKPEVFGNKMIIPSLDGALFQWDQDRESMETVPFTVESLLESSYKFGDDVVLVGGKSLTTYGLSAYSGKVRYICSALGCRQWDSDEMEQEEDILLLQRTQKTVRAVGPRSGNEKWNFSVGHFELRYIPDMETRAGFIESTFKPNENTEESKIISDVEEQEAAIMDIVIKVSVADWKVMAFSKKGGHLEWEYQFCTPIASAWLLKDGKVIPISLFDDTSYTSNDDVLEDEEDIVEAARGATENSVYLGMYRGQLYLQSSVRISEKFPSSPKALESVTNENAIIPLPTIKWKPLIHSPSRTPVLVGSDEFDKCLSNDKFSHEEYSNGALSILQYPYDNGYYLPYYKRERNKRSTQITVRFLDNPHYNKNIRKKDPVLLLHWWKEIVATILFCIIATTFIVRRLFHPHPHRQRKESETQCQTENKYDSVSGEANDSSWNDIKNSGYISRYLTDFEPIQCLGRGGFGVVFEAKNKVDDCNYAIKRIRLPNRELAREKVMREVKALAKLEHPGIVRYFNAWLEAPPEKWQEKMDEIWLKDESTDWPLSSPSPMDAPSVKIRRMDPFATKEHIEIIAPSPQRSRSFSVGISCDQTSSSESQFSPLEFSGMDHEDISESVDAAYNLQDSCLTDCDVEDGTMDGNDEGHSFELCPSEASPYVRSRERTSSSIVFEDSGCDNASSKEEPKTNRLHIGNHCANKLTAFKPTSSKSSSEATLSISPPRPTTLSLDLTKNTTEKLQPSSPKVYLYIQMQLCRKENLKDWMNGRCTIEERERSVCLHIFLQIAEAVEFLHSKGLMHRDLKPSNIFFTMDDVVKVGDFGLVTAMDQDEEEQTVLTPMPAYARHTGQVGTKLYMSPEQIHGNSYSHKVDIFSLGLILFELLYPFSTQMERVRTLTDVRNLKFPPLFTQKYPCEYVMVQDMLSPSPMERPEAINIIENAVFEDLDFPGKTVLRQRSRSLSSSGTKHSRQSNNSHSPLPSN
PKD1 inh: PKD1 (human) kinase inhibition | inhibition, % (no concentration beside the values) | hit rate 0.056% among 200,000 | PKD1 kinase fluorescence polarization assay | AID 797; in the data active = inhibition above about 50%
WT yeast gro inh: growth inhibition of WT yeast, mitochondrial fusion screen; mitochondrial fusion phenotypic screen, WT strain; inhibition, % at 10 µM; hit rate 2.1% among 190,000; AID 1362; in the data active = inhibition above about 58%; tested in S. cerevisiae
L929 necroptosis: L929 zVAD cell death inhibition; L929 zVAD necroptosis rescue, ATP luminescence, 24 h; with zVAD 60 µM; viability rescue, % at 10 µM; hit rate 0.38% among 220,000; AID 1377;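 active = activation, scaled between plate controls, above about 75%, limit read from the data; inactive = activation under that limit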;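 note: 0% = zVAD with DMSO and 100% = DMSO alone without zVAD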
TNF necrop inh: TNF-alpha cell death inhibition in Jurkat FADD-/- cells; hit rate 0.068% among 220,000; activation (protection from cell death), % at 10 µM; Jurkat FADD-/- TNF necroptosis rescue, ATP luminescence, 24 h; 0 = TNF only, 100 = no-TNF cells;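 active = activation, meaning protection from cell death, of at least 50% relative to plate controls; inactive = activation below 50%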;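 note: necroptosis triggered by 40 ng/mL TNF-alpha added together with compound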
zVAD death conf: confirmed blocker of zVAD induced death in L929 cells. shares compounds with L929 necroptosis. L929 zVAD-induced necroptosis rescue, ATP luminescence, 24 h. activation (protection from necroptosis), % at 10 µM. hit rate 16% among 760. AID 463117;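 active = mean protection from necroptosis of at least 50% over duplicate tests; inactive = mean protection below 50%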;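 note: 0% = cells with zVAD alone and 100% = vehicle cells without zVAD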
* = called active by the depositor; . = not tested or not shown. Rows were chosen to be rich in hits. Some 2.4% of all compounds tested hit in one or more screens of this group.

SMILES | DTT redox prof | PERK inhibitor | PKD1 inh | WT yeast gro inh | L929 necroptosis | TNF necrop inh | zVAD death conf
COc1ccc(-c2nc(CCNS(=O)(=O)c3ccc4c(c3)OCCO4)cs2)cc1 | -2 | -1 | 7 | 15 | 0 | -2 | .
Cn1c(-c2ccccc2)c[n+]2c1-c1ccccc1C2 | 3 | 1 | 0 | 13 | 0 | -2 | .
C(=N\Nc1ccccn1)/c1c[nH]c2ccccc12 | . | 1 | . | . | 92* | 15 | 55*
CCN=c1scc(-c2ccco2)n1/N=C/c1ccc(O)cc1 | -1 | -1 | -2 | 3 | -1 | -4 | .
CC(=O)Nc1cc(-c2ccc(Cl)cc2)[nH]n1 | 0 | 1 | 2 | 1 | 87* | 0 | 37
C/C(=N\OCC(=O)Nc1ccc2c(c1)OCCO2)c1ccc2c(c1)OCCO2 | 0 | 0 | -5 | 23 | 86* | 1 | 4
CC1=NN(c2ccccc2)C(=O)/C1=C\c1cc(C)n(-c2ccccc2)c1C | 1 | 0 | -3 | 0 | 88* | 3 | 2
Cc1nn(-c2ccccc2)c(C)c1-c1cc(C(=O)N/N=C/c2cccnc2)[nH]n1 | 0 | 1 | 4 | -3 | 75* | 0 | 3
O=C1C(Cl)=C(NCC2CCCO2)C(=O)N1c1cccc(Cl)c1Cl (stereo not drawn) | -1 | 0 | -12 | -5 | 0 | -1 | .
COc1ccccc1C1(CCNC(C)c2cccs2)CCOC(C(C)C)C1 (stereo not drawn) | . | 0 | . | . | -1 | 4 | .
O=C(/C=C\c1ccccc1)Nc1nccs1 | -1 | 0 | -1 | -4 | 103* | 24 | 7
Cc1ccc(C(=O)Nc2nccs2)cc1 | -1 | 1 | 1 | 32 | 86* | 12 | 39
COc1ccc(CCC(=O)O)cc1OC | . | 1 | . | . | -1 | 0 | .
Cc1nc(N2CCN(S(=O)(=O)c3ccccc3C#N)CC2)c2c(-c3cccs3)csc2n1 | 4 | 0 | 0 | 27 | 1 | -4 | .
S=c1[nH]nc(-c2ccco2)n1/N=C/C(Cl)=C/c1ccccc1 | . | 0 | . | . | 77* | -9 | 4
CCOC(=O)c1c(NC(=O)N/N=C/c2ccc(O)c(OC)c2)sc(C(C)=O)c1C | . | 1 | . | . | 78* | -13 | 40
COc1cc(NC(=S)N2CCC(C(N)=O)CC2)c(OC)cc1Cl | 0 | 0 | -7 | 4 | -1 | 0 | .
Cc1cnc(NC(=O)c2cccc(S(=O)(=O)N3CC(C)OC(C)C3)c2)s1 (stereo not drawn) | 0 | 0 | 3 | 15 | 3 | 1 | .
COc1ccc(Nc2nnc(-c3ccc(O)cc3)c3ccccc23)cc1C(N)=O | -3 | -1 | -3 | 9 | 82* | -2 | 7
CC1(Cc2ccc3c(c2)OCO3)NC(=O)NC1=O (stereo not drawn) | 1 | 0 | -12 | -14 | 102* | 17 | 59*
N#Cc1c(N)nc2c(c1-c1ccccc1)CCC2 | 0 | 2 | -7 | -1 | 79* | -5 | 8
CCOc1ccccc1OCCCOc1ccc(C)cc1Cl | 2 | 3 | -10 | 9 | 0 | -3 | .
Cc1ccc(NC(=O)Nc2ccc3c(c2)OCO3)nc1 | 0 | 0 | 7 | -3 | 77* | 7 | 1
OCC1(Cc2ccc(Cl)cc2)CCN(Cc2ccccc2F)CC1 | -1 | 0 | -9 | 12 | 1 | 3 | .
Cc1nc2nc(SCC(=O)c3ccc([N+](=O)[O-])cc3)[nH]c2cc1Br | 1 | 1 | -12 | -16 | 90* | 0 | 1
SMILES | DTT redox prof | PERK inhibitor | PKD1 inh | WT yeast gro inh | L929 necroptosis | TNF necrop inh | zVAD death conf
Cc1nc(-c2ccccc2)sc1-c1ccn[nH]1 | 0 | -1 | -4 | 15 | 80* | 10 | 40
CCc1ccc(NC(=S)N(CCN2CCOCC2)Cc2ccccc2F)cc1 | 0 | 0 | -5 | 16 | -1 | 2 | .
c1cnc2ccc(C(c3nnnn3C3CCCCC3)N3CCN(C4CCCCC4)CC3)cc2c1 (stereo not drawn) | 1 | -1 | -7 | . | 77* | 3 | 70*
CNC(=S)N1CCN=C1Nc1nc(C)cc(C)n1 | -1 | 0 | 11 | 0 | 8 | -1 | .
O=c1[nH]cnc2c1sc1nc(-c3ccccc3)c3c(c12)CCCC3 | 1 | 1 | -8 | 7 | 0 | 0 | .
CN1C(=O)/C(=C\C(=O)c2cccs2)c2ccccc21 | 2 | 1 | -5 | 78 | 86* | -9 | 2
CC(=O)Nc1ccc(Sc2ncccc2C(=O)Nc2ccc(OC(F)(F)F)cc2)cn1 | 1 | -1 | -7 | -16 | 80* | -11 | 77*
O=C(Nc1ccc(Cl)c(C(F)(F)F)c1)NC1CC2CCCC(C1)N2Cc1ccccc1 (stereo not drawn) | -2 | 0 | -1 | 54 | 76* | 0 | 33
Cc1nn(-c2ccccc2)nc1C(=O)Nc1nnc(C(F)(F)F)s1 | . | 2 | . | . | 2 | 1 | .
O=C(NN1C(=O)c2ccccc2C1=O)c1ccc2c(c1)C(=O)N(CC1CCCO1)C2=O (stereo not drawn) | . | 1 | . | . | 0 | 1 | .
S=C1NC2CCCCC2N1 (stereo not drawn) | -3 | 1 | 0 | 1 | 1 | 0 | .
Cc1[nH]c2c(ccc3cccnc32)c1C | . | 0 | . | . | 78* | 12 | 10
Cc1cccc(Nc2ncnc3c2cnn3C)c1 | 0 | 1 | -4 | -4 | 62 | 2 | .
O=C(Cn1cnc2ccccc2c1=O)c1cccs1 | 1 | 0 | -2 | -7 | 0 | 16 | .
CCC(=O)Nc1nc2cc(OC)ccc2s1 | 2 | 1 | -8 | . | 88* | -2 | 29
COc1ccccc1-c1cc(C(F)(F)F)nc(N2CCCC2)n1 | -2 | 0 | -7 | 14 | 1 | -1 | .
CCN1CCN(Cc2ccc(NC(=O)c3cc(NC(=O)c4cnn(-c5ccccc5)c4N)cc(OC)c3)cc2C(F)(F)F)CC1 | . | . | . | . | 80* | -26 | 81*
O=C(/C=C/c1cccs1)Nc1nccs1 | 0 | 0 | 1 | 5 | 79* | 11 | 1
COc1ccc(N2CCN(C(=O)CSc3nnc(COc4cccc5cccnc45)o3)CC2)cc1 | 0 | -1 | -2 | -3 | -1 | -3 | .
c1ccc(-c2cnc(-c3cccnc3)o2)cc1 | 0 | 1 | 1 | 8 | 79* | -14 | 47
Cc1cc(C(=O)COc2cccc(-n3cnnn3)c2)c(C)n1-c1ccccc1 | 0 | 0 | 0 | 56 | 81* | -7 | 36
Oc1ccc(Nc2nnc(-c3ccc(O)cc3)c3ccccc23)cc1 | 0 | 1 | -2 | -3 | 81* | -2 | 1
Cc1ccc(OCC(=O)N2CCN(S(C)(=O)=O)CC2)cc1 | . | 1 | . | . | 1 | 3 | .
CCc1ccc(NC(=O)Nc2ccc3c(c2)N(C)C(=O)CS3)cc1 | -1 | 0 | 0 | -6 | 99* | -2 | 47
COc1ccc(Nc2nnc(-c3ccc(O)cc3)c3ccccc23)cc1 | 0 | 1 | -7 | -15 | 75* | -7 | 39

Screens as filed in PubChem BioAssay.
